In ChEMBL document CHEMBL1157539, “Thousands of chemical starting points for antimalarial lead identification” (Nature, 2010) one finds Inhibition data, which are given here for 35 molecules.

The subject of this experiment is Plasmodium falciparum. The experiment is described as follows: GSK_TCMDC: Inhibition of Plasmodium falciparum 3D7 in whole red blood cells, using parasite LDH activity as an index of growth. Test compounds present at 2uM. Format: functional.
For `Nc1nc(N)c2nc(C3CC=CCC3)c(N)nc2n1` (stereo not given), the Inhibition (usually how much of the control response was suppressed) worked out at 95%.

Consider `C=CCOC(=O)N1CCC(CNCc2ccc(-c3ccc(-c4nc5ccccc5[nH]4)s3)cc2)C1.O=C(O)C(F)(F)F` (stereo not given), for which the Inhibition is listed as 100%.

On to `COc1ccccc1C(=O)C1CCCN(C(=O)c2ccccc2C(F)(F)F)C1` (stereo not given), for which the Inhibition was 91%.

`CCc1c(CCNCCCCCCNC(C)Cc2ccc3c(c2CC)OCO3)ccc(OC)c1OC.Cl` (stereo not given) gave an Inhibition of 100%.

Take `O=C(NCCN1CCCCC1)c1ccc(CNC(=O)c2ccc(O)c(-c3cccc(C(F)(F)F)c3)c2)cc1`: the Inhibition stood at 94%.

`CN(C(=O)Nc1ccc(C(F)(F)F)cc1)C1CCN(CCCCCNC(=O)/C=C/c2ccc(Cl)c(Cl)c2)CC1` registered an Inhibition of 100%.

In turn, `Cc1ccc2[nH]c(-c3cc(-c4cccc(C#N)c4)cnc3N)nc2c1.O=C(O)C(F)(F)F` yielded an Inhibition of 100%.

On to `Cl.Cn1c(=N)n(CC(=O)N2CCc3ccc(Cl)cc3C2Cc2ccc(Cl)c(Cl)c2)c2ccccc21` (stereo not given), for which the Inhibition was found to be 100%.

For `Cc1ccccc1N1CCN(c2ccc(C(=O)Nc3ccccc3)cn2)CC1.O=C(O)C(F)(F)F`, the Inhibition worked out at 95%.

Take `CCN(CC)CCN(Cc1ccc(-c2ccc(C(F)(F)F)cc2)cc1)C(=O)Cn1c(SCc2ccc(F)cc2)nc(=O)c2ccccc21.O=C(O)C(O)C(O)C(=O)O`: the Inhibition was 98%.

On to `COc1ccc(C(=O)N2CCC3(CC2)C(=O)N(CC(=O)NCC2CCCCC2)CN3c2ccccc2)cc1`, for which the Inhibition was determined as 100%.

The molecule `COc1cc2nc(N3CCN(c4nc(N)c5cc(OC)c(OC)cc5n4)CC3)nc(N)c2cc1OC` came in with an Inhibition of 100%.

On to `Br.c1ccc(-c2ccc(-c3csc(Nc4ccncc4)n3)cc2)cc1`, for which the Inhibition is 100%.

Regarding `COc1ccc2nccc([C@@H](O)CN3CCC(NC(=O)c4nc(Cl)c(Cl)c(N)c4Cl)CC3)c2c1.CS(=O)(=O)O`, the Inhibition was 87%.

`CN1CCN(c2ccc(Nc3c(C(N)=O)cnc4cc(-c5ccoc5)ccc34)cc2)CC1.Cl` had an Inhibition of 100%.

`CCCc1cc(Cc2cnc(N)nc2N)cc(CCC)c1OCCCC(=O)OCC`: the Inhibition stood at 94%.

Turning to `CC(C)c1cccc(C(C)C)c1NC(=O)NNC(=O)c1ccc(CCN2CCC(c3nc(COCC(F)(F)F)c(-c4ccc(F)cc4)o3)CC2)cc1`, the Inhibition is 88%.

Molecule `COc1c(C2CCN(CCCCNC(=O)c3oc(-c4ccc(Cl)cc4)cc3CO)CC2)ccc2c1CCCC2` came in with an Inhibition of 100%.

On to `FC(F)(F)c1ccc(CNCC2CCN(Cc3ccc4c(c3)OCO4)CC2)cc1.O=C(O)C(F)(F)F`, for which the Inhibition came to 80%.

With `COc1c(C(=O)NC2CCN(Cc3ccccc3)C2)cnc2ccccc12.Cl` (stereo not given), the Inhibition was 86%.

Regarding `CC(=O)Nc1cccc(Nc2nccc(Nc3ccc(Oc4ccccc4)cc3)n2)c1.Cl`, the Inhibition was 100%.

For the molecule `COc1ccc(-c2cccc(NC(=O)c3ccc(Cl)cc3)c2)cc1CN1CCCN(C)CC1.O=C(O)C(F)(F)F`, the Inhibition is given as 100%.

On to `COc1cc2ncnc(Nc3ccc(OCc4ccccc4Br)c(Cl)c3)c2cc1OC.Cl`, for which the Inhibition came to 96%.

With `O=S(=O)(c1c(Cl)cc(Cl)cc1Cl)N1CCCCC(c2ccc(Cl)cc2)=N1`, the Inhibition was 95%.

With `CCc1cn2c3c(cc(C(=O)N[C@@H](Cc4ccccc4)[C@H](O)CNC4CCOCC4)cc13)N(C(C)C)S(=O)(=O)CC2.O=CO`, the Inhibition turned out to be 98%.

The molecule `Cc1cccc2nc(-c3ccc(-c4ccc(CN5CCC(C(N)=O)CC5)cc4)s3)[nH]c12.O=C(O)C(F)(F)F` yielded an Inhibition of 97%.

`CC(C)NCC(O)COc1ccc(Cc2ccc(OCC(O)CNC(C)C)cc2)cc1.Cl` (stereo not given) returned an Inhibition of 100%.

The molecule `O=C(NC1CCN(Cc2ccccc2)CC1)c1ccc2c(=O)n(Cc3ccc(Cl)cc3)c(=S)[nH]c2c1` showed an Inhibition of 100%.

`CO/C(=C\C=C\c1cc2cc(Cl)c(Cl)cc2[nH]1)C(=O)NCCCN1CCN(c2ccncc2)CC1`: the Inhibition is recorded as 98%.

Regarding `COc1ccc2nccc([C@@H](O)CN3CCC(NC(=O)C(c4ccsc4)N4CCN(c5ccccc5OC)CC4)CC3)c2c1` (stereo not given in full), the Inhibition is 95%.

Molecule `COc1ccc2nc(C)cc(Nc3ccc(Oc4ccc(Cl)c5ccccc45)c(Cl)c3)c2c1` had an Inhibition of 100%.

In turn, `O=C(Nc1cccc(N2CCC(NCCCc3ccncc3)CC2)c1)c1cccc(C(F)(F)F)c1` returned an Inhibition of 96%.

Molecule `CCN(CC)c1ccc(C(=O)Cn2ccc(=N)cc2)cc1` showed an Inhibition of 84%.

`CC(C)CCN1CCC(Oc2ccc(NC(=O)c3ccc(F)cc3)cc2Cl)CC1.O=C(O)C(F)(F)F` had an Inhibition of 98%.

For the molecule `Cc1[nH]c(C)c(-c2ccc(OCc3ccc(OC(F)(F)F)cc3)nc2)c(=O)c1Cl`, the Inhibition is given as 98%.
